# Assay results as given in the supplement of paper PMC8728848.
# About 410 targets per protein were measured; listed, in parts, are those with the strongest signals and a random draw of the rest.
# Assays:
# Assay in all cases: glycan array binding signal (z-score within array); higher = stronger binding
# Conditions in all cases: glycan notation: IUPAC condensed, linker removed
# [1] = molecular target: Fuc(a1-2)Gal(b1-3)GalNAc(b1-3)Gal(a1-4)Gal(b1-4)Glc
# In short: (§1)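 Glycan array data came from 3228 arrays in the Consortium for Functional Glycomics database, and only arrays with an available protein sequence were kept. Glycan names were put into IUPAC-condensed notation, and columns mapping to the same glycan were averaged. The binding signal is a within-array Z-score, averaged across arrays of one protein sequence run at different concentrations or buffers and across linkers. A negative Z-score can be read as non-binding.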
# [2] = molecular target: Fuc(a1-2)Gal(b1-3)GlcNAc(b1-3)[Neu5Ac(a2-6)Gal(b1-4)GlcNAc(b1-6)]Gal(b1-4)Glc
# In short: as §1
# [3] = molecular target: Fuc(a1-2)Gal(b1-3)GlcNAc6S
# In short: as §1
# [4] = molecular target: Fuc(a1-2)Gal(b1-3)[Fuc(a1-4)]GlcNAc(b1-2)Man(a1-3)[Fuc(a1-2)Gal(b1-3)[Fuc(a1-4)]GlcNAc(b1-2)Man(a1-6)]Man(b1-4)GlcNAc(b1-4)[Fuc(a1-6)]GlcNAc(b1-4)[Fuc(a1-6)]GlcNAc
# In short: as §1
# [5] = molecular target: Fuc(a1-2)Gal(b1-4)GlcNAc
# In short: as §1
# [6] = molecular target: Fuc(a1-2)Gal(b1-4)GlcNAc(b1-3)Gal(b1-4)GlcNAc(b1-2)Man(a1-3)[Fuc(a1-2)Gal(b1-4)GlcNAc(b1-3)Gal(b1-4)GlcNAc(b1-2)Man(a1-6)]Man(b1-4)GlcNAc(b1-4)GlcNAc
# In short: as §1
# [7] = molecular target: Fuc(a1-2)Gal(b1-4)GlcNAc(b1-3)Gal(b1-4)GlcNAc(b1-3)Gal(b1-4)GlcNAc
# In short: as §1
# [8] = molecular target: Fuc(a1-2)Gal(b1-4)[Fuc(a1-3)]GlcNAc
# In short: as §1
# [9] = molecular target: Fuc(a1-2)Gal(b1-4)[Fuc(a1-3)]GlcNAc(b1-3)GalNAc
# In short: as §1
# [10] = molecular target: Fuc(a1-2)[Gal(a1-4)]Gal(b1-4)GlcNAc
# In short: as §1
# [11] = molecular target: Fuc(a1-2)[GalNAc(a1-3)]Gal(b1-3)GalNAc(a1-3)[Fuc(a1-2)]Gal(b1-4)GlcNAc
# In short: as §1
# [12] = molecular target: Fuc(a1-2)[GalNAc(a1-3)]Gal(b1-3)GalNAc(b1-3)Gal(a1-4)Gal(b1-4)Glc
# In short: as §1
# [13] = molecular target: Fuc(a1-2)[GalNAc(a1-3)]Gal(b1-4)GlcNAc(b1-2)Man(a1-3)[Fuc(a1-2)[GalNAc(a1-3)]Gal(b1-4)GlcNAc(b1-2)Man(a1-6)]Man(b1-4)GlcNAc(b1-4)GlcNAc
# In short: as §1
# [14] = molecular target: Fuc(a1-2)[GalNAc(a1-3)]Gal(b1-4)GlcNAc(b1-3)[Fuc(a1-2)[GalNAc(a1-3)]Gal(b1-4)GlcNAc(b1-6)]GalNAc
# In short: as §1
# [15] = molecular target: Gal(a1-3)Gal(b1-3)GlcNAc(b1-2)Man(a1-3)[Gal(a1-3)Gal(b1-3)GlcNAc(b1-2)Man(a1-6)]Man(b1-4)GlcNAc(b1-4)GlcNAc
# In short: as §1
# [16] = molecular target: Gal(a1-3)Gal(b1-4)GlcNAc(b1-2)Man
# In short: as §1
# [17] = molecular target: Gal(a1-3)Gal(b1-4)GlcNAc(b1-3)GalNAc
# In short: as §1
# [18] = molecular target: Gal(a1-3)[Gal(a1-4)]Gal(b1-4)GlcNAc
# In short: as §1
# [19] = molecular target: Gal(b1-3)GalNAc(a1-3)[Fuc(a1-2)]Gal(b1-4)Glc
# In short: as §1
# [20] = molecular target: Gal(b1-3)GalNAc(b1-3)Gal(a1-4)Gal(b1-4)Glc
# In short: as §1
# [21] = molecular target: Gal(b1-3)GlcNAc(b1-2)Man
# In short: as §1
# [22] = molecular target: Gal(b1-3)GlcNAc(b1-2)[Gal(b1-3)GlcNAc(b1-6)]Man(a1-6)[Gal(b1-3)GlcNAc(b1-2)Man(a1-3)]Man(b1-4)GlcNAc(b1-4)GlcNAc
# In short: as §1
# [23] = molecular target: Gal(b1-3)GlcNAc(b1-6)Gal(b1-4)GlcNAc
# In short: as §1
# [24] = molecular target: Gal(b1-3)[Neu5Ac(b2-6)]GalNAc
# In short: as §1
# [25] = molecular target: Gal(b1-4)GlcNAc(b1-2)Man(a1-3)Man(b1-4)GlcNAc(b1-4)GlcNAc
# In short: as §1
# [26] = molecular target: Gal(b1-4)GlcNAc(b1-2)Man(a1-3)[GlcNAc(b1-2)Man(a1-6)]Man(b1-4)GlcNAc(b1-4)GlcNAc
# In short: as §1
# [27] = molecular target: Gal(b1-4)GlcNAc(b1-2)Man(a1-6)[Man(a1-3)]Man(b1-4)GlcNAc(b1-4)GlcNAc
# In short: as §1
# [28] = molecular target: Gal(b1-4)GlcNAc(b1-2)[Gal(b1-4)GlcNAc(b1-6)]Man(a1-6)[GlcNAc(b1-4)][Gal(b1-4)GlcNAc(b1-2)Man(a1-3)]Man(b1-4)GlcNAc(b1-4)GlcNAc
# In short: as §1
# [29] = molecular target: Gal(b1-4)GlcNAc(b1-3)Gal(b1-4)Glc
# In short: as §1
# [30] = molecular target: Gal(b1-4)GlcNAc(b1-3)Gal(b1-4)GlcNAc
# In short: as §1
binder,measurement,setting,value
SBD-G4S3-Fc (protein) MASIPSSASVQLDSYNYDGSTFSGKIYVKNIAYSKKVTVVYADGSDNWNNNGNIIAASFSGPISGSNYEYWTFSASVKGIKEFYIKYEVSGKTYYDNNNSANYQVSTGGGGSGGGGSGGGGSEFVPRDCGCKPCICTVPEVSSVFIFPPKPKDVLTITLTPKVTCVVVDISKDDPEVQFSWFVDDVEVHTAQTQPREEQFNSTFRSVSELPIMHQDWLNGKEFKCRVNSAAFPAPIEKTISKTKGRPKAPQVYTIPPPKEQMAKDKVSLTCMITDFFPEDITVEWQWNGQPAENYKNTQPIMDTDGSYFVYSKLNVQKSNWEAGNTFTCSVLHEGLHNHHTEKSLSHSPGAA,glycan array binding signal (z-score),[1],-0.249
same,glycan array binding signal (z-score),[2],-0.478
same,glycan array binding signal (z-score),[3],-0.371
same,glycan array binding signal (z-score),[4],0.339
same,glycan array binding signal (z-score),[5],-0.284
same,glycan array binding signal (z-score),[6],1.23
same,glycan array binding signal (z-score),[7],-0.034
same,glycan array binding signal (z-score),[8],0.134
same,glycan array binding signal (z-score),[9],0.32
same,glycan array binding signal (z-score),[10],-0.203
same,glycan array binding signal (z-score),[11],5.6
same,glycan array binding signal (z-score),[12],0.07
same,glycan array binding signal (z-score),[13],0.007
same,glycan array binding signal (z-score),[14],-0.2
same,glycan array binding signal (z-score),[15],1.16
same,glycan array binding signal (z-score),[16],-0.234
same,glycan array binding signal (z-score),[17],0.357
same,glycan array binding signal (z-score),[18],1.33
same,glycan array binding signal (z-score),[19],-0.267
same,glycan array binding signal (z-score),[20],0.103
same,glycan array binding signal (z-score),[21],-0.388
same,glycan array binding signal (z-score),[22],-0.089
same,glycan array binding signal (z-score),[23],-0.401
same,glycan array binding signal (z-score),[24],-0.146
same,glycan array binding signal (z-score),[25],0.225
same,glycan array binding signal (z-score),[26],-0.37
same,glycan array binding signal (z-score),[27],0.054
same,glycan array binding signal (z-score),[28],0.227
same,glycan array binding signal (z-score),[29],-0.301
same,glycan array binding signal (z-score),[30],-0.054
